The text below walks through data of PubChem BioAssay.

Sequence of NADPH oxidase 5 (Homo sapiens) (Q96PH1 whole entry, looked up): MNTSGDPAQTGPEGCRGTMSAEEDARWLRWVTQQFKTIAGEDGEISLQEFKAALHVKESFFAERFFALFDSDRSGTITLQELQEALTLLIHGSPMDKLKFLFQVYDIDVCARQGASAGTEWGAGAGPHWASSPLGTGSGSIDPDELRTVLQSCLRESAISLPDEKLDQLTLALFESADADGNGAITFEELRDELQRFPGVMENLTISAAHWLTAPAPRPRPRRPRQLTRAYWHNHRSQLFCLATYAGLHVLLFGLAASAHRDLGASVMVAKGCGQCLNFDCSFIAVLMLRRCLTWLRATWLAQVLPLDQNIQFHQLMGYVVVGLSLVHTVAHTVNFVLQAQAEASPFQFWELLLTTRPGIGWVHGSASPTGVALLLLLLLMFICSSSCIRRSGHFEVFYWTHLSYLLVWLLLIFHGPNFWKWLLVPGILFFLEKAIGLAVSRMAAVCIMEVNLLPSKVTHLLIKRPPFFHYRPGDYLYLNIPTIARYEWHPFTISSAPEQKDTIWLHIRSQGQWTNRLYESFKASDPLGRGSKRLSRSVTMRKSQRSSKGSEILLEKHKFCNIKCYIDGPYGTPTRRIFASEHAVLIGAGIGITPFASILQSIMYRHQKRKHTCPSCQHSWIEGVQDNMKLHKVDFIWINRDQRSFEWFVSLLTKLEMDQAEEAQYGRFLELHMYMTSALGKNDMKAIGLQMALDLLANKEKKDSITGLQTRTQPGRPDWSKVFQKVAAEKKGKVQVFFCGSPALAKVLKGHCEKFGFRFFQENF

This test addresses NADPH oxidase 5 (Homo sapiens) (UniProt Q96PH1). Nature of the test: compounds shifting NOX5 Amplex Red fluorescence – cell-based, HEK293-NOX5, NOX inhibitor project, primary screen (AID 1161). The conditions noted are these: HEK293-NOX5, ionomycin, 45 min, higher = more signal.
As to `CC1CC/C=C\[C@H]2OC34C=CCN(C(C)C)C(=O)[C@H]3N(CCO)C(=O)[C@@H]4C2C(=O)O1` (some centres undefined), the z-score was found to be 2.03.

Regarding `C=C(/C(=C/C[C@H](OC(=O)c1ccncc1)c1ccc(CO)o1)c1cnc2ccccc2c1)C(C)C`, the z-score is -0.415.

In the case of `Cc1ccc(F)cc1S(=O)(=O)N[C@@H]1CCN(Cc2ccc(Br)cc2)C1`, the z-score was -2.15.

For the compound `CN1C2C=C(CCCO)C(C3C(=O)N(C(N)=O)C(=O)C32)C1C1CC1` (centres undefined), the z-score was determined as 0.257.

Turning to `Cc1ccc(S[C@]2(C(=O)O)CC(=O)N(C3CCCCC3)[C@@H]2c2ccc(CO)cc2I)cc1`, the z-score was -1.86.

`COCCOC(=O)N1C(=O)[C@@]2(c3cc(C#CC4(O)CCCCCC4)ccc31)[C@H](C(=O)N1CCc3cc(OC)c(OC)cc3C1)[C@H]1C(=O)O[C@H](c3ccccc3)[C@H](c3ccccc3)N1[C@@H]2c1ccc(OCCO)cc1`: the z-score amounted to 1.74.

`COC(=O)[C@@]1(Cc2ccc(OC)cc2)[C@H]2c3cc(C(=O)N4CCCC4)n(CCc4c[nH]c5ccc(O)cc45)c3C[C@H]2CN1C(=O)c1ccccc1`: the z-score was -3.5.

For the compound `CN(C)C(=O)[C@]1(CCC(=O)OC(C)(C)C)N=C(c2ccc(OCCCO)cc2)O[C@@H]1c1ccccc1CN=[N+]=[N-]`, the z-score amounted to 1.19.

As for `CCOC(=O)C1=CC[C@@H](c2ccccc2)N(S(=O)(=O)c2ccc(C)cc2)[C@H]1c1ccccc1`, the z-score was found to be 1.75.

Consider `NC(=O)[C@H]1[C@@H]2C(=O)O[C@@H](c3ccccc3)[C@@H](c3ccccc3)N2[C@@H](c2ccc(OCCO)cc2)[C@]12C(=O)Nc1ccc(C#CCCO)cc12`, for which the z-score is 1.13.

As to `CCCCCCCCCC(O)C1C=CC2C(=O)N(c3ccccc3)C(=O)C2N1Nc1cc(OC)c(OC)c(OC)c1` (centres undefined), the z-score was -2.67.

As for `COc1cc(OC)c(C(O)C2C=CC3C(=O)N(Cc4ccccc4)C(=O)C3N2n2cnnc2)cc1Br` (centres undefined), the z-score was -3.53.

Consider `O=C1O[C@@H](c2ccccc2)[C@@H](c2ccccc2)N2[C@@H](c3ccc(OCCO)cc3)[C@]3(C(=O)Nc4ccc(C#CC5=CCCCC5)cc43)[C@@H](C(=O)NC[C@H](O)c3ccccc3)[C@H]12`, for which the z-score came to 0.469.

Turning to `CC(C)[Si](C#CCCCC#N)(O[C@H](c1ccccc1)c1cn(Cc2ccccc2)nn1)C(C)C`, the z-score came out at 0.536.

As to `CC1=C2[C@@H](CCc3ccccc3)OB(O)C[C@@H]2[C@@H]2C(=O)N(C)C(=O)[C@@H]2C1`, the z-score was -0.54.

As for `COc1ccc([Si](C)(C)[C@H]2[C@H](CC(=O)N(CCO)Cc3ccccc3)O[C@@]3(C(=O)N(C)c4c(Br)cc(C)cc43)[C@@H]2C)cc1`, the z-score was -0.876.

As for `C=CC[C@@]1(C(=O)NCCCOC)N=C(c2ccc(OCCCO)cc2)O[C@@H]1c1ccccc1N=[N+]=[N-]`, the z-score was -1.64.

Turning to `COC(=O)C(CC#Cc1ccc2c(c1)[C@]1(C(=O)N2)[C@H](c2ccc(O)cc2)N2[C@H](c3ccccc3)[C@H](c3ccccc3)OC(=O)[C@H]2[C@@H]1C(=O)NC[C@H](O)c1ccccc1)C(=O)OC`, the z-score was 1.47.

Regarding `COc1ccc([Si](C)(C)[C@H]2[C@H](CC(=O)N3Cc4ccccc4C[C@H]3CO)O[C@@]3(C(=O)N(Cc4ccc(N5CCOC5=O)cc4)c4ccccc43)[C@@H]2C)cc1`, the z-score is -0.344.

For `COC(=O)c1c(CC[C@@H](CO)NC(=O)N[C@@H](C)Cn2cc(-c3ccccn3)nn2)oc(C(C)=O)c1C(=O)OC`, the z-score is -3.06.

As to `COCC(=C=CC[C@H](O)c1ccc(OCCO)cc1)CCO`, the z-score is -0.704.

For the compound `N[C@@H](Cc1ccccc1)C(=O)NCc1cn(Cc2ccccc2)nn1`, the z-score came out at 0.255.

For `CCOC(=O)C[C@H]1[C@H](OC(=O)Cc2ccc3c(c2)OCO3)[C@@H](NC(=O)c2ccc3ccccc3n2)c2cc(OCCCO)ccc2N1C(=O)c1ccccc1`, the z-score was -2.

Take `CC(CO)N1C(=O)[C@]2(C)C3C(=O)OCCC/C=C\[C@H]3OC23C=CCN(c2ccc(Cl)cc2)C(=O)[C@@H]13` (some centres undefined): the z-score worked out at 1.33.

In the case of `CC(=O)NCCCC[C@@H]1NC(=O)[C@@H]2C[C@H](C(=O)NCCCCCN)[C@H](c3ccc(O)cc3)N2C1=O`, the z-score worked out at 2.86.

For the compound `COC(=O)[C@@]1(Cc2ccccc2)[C@H]2c3cc(C(=O)N(C)C)n(Cc4ccc(C)o4)c3C[C@H]2CN1C(=O)c1ccccc1`, the z-score was -4.77.

Take `CCCC[C@@H](O)C1=C(COc2ccccc2)C[C@H]2C(=O)N(Cc3ccccc3)C(=O)[C@H]2[C@H]1CO`: the z-score was -0.695.

For the compound `COC(=O)C1(CC(C)C)C=C2C(=C(c3ccccc3)C(=O)C2C)CN1` (centres undefined), the z-score was -2.44.

Take `COc1ccc(CCNC(=O)[C@@]2(c3ccc([N+](=O)[O-])cc3)CC(=O)N(C3CCCCC3)[C@@H]2c2ccc(CO)cc2)cc1`: the z-score was 0.0392.
